Source: PubChem
This is one part of a sample in which hits are shown more often than they occur.
Pf Dd2 growth: qHTS Primary assay for Inhibitors of Plasmodium falciparum Dd2 growth in vitro; P. falciparum Dd2 growth, SYBR Green, 72 h; 4.3% of 120,000 active; AID 1347417, 2020; Potency, µM (titrated, usually from 28.9 µM), for the others: at the top dose activity, negative = inhibition, most hits filed as inhibitors; active means well fitted inhibition curve with a large enough effect;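 further: plate controls were DMSO vehicle for no effect and reference drug for full effect; nearly all actives have a fitted effect of over 65% in size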
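Readout: SYBR Green fluorescence, 485 nm excitation, 535 nm emission, after ~16 h lysis at 37C. Before that, Dd2-infected red cells (2.5% hematocrit) grew 72 h with compound, 29 uM top final concentration.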
Starred values were filed as active, the others as inactive; [ ] = remark or other dose. Potency means the concentration at half of the fitted maximal effect.

Results for O=C(Cn1cccc1-c1nc(-c2ccc3c(c2)OCO3)no1)Nc1ccc(Cl)cc1F ?
Pf Dd2 growth: -16%

Results for Cc1cccc(-c2ccc3c(c2)C(=O)N2CC[C@H](NS(=O)(=O)c4cccs4)[C@H]2C(=O)N3)c1C ?
Pf Dd2 growth: 10µM*

How did CCOC(=O)C[C@@H]1C[C@@H](C(C)C)[C@H](CNS(=O)(=O)c2ccc(OC)cc2)C=C1C do in these assays?
Pf Dd2 growth: -19%[44.1 µM]

Results for Fc1ccc(-c2cnc([C@@H]3COCCN3Cc3cccnc3)[nH]2)cc1 ?
Pf Dd2 growth: inactive

How did Fc1ccc(C2=CC(c3ccc(F)cc3)n3c(nc4ccccc43)N2)cc1 (configuration not stated) do in these assays?
Pf Dd2 growth: 67%

What do the screens show for `O=C(NCc1ccc2c(c1)OCO2)C1CN(Cc2ccccc2)C(=O)N1` (configuration not stated)?
Pf Dd2 growth: -4%

Results for Cn1c(=O)c2c(-c3ccccc3Cl)n(-c3cc(Cl)ccc3O)cc2n(C)c1=O ?
Pf Dd2 growth: 7.9µM*

Results for O=C(Cc1cccc(F)c1)N1CCCN(c2cc(-c3ccc(Cl)cc3)[nH]n2)CC1 ?
Pf Dd2 growth: inactive

Results for CCS(=O)(=O)NCC1(COCCOC)C[C@@H](O)[C@@H](O)C1 (some centres not stated) ?
Pf Dd2 growth: -18%[44.1 µM]

How did CCN1CC(C(=O)NCc2csc(-c3ncccn3)n2)CCC1=O (configuration not stated) do in these assays?
Pf Dd2 growth: -3%

What do the screens show for `CC1CCN(S(=O)(=O)c2cn(CC(=O)Nc3ccc(F)cc3)c(=O)c3ccccc23)CC1`?
Pf Dd2 growth: inactive

Results for COc1ccccc1CCC(=O)N1CCCC(Nc2ccc(F)cc2)C1 (configuration not stated) ?
Pf Dd2 growth: -17%

What do the screens show for `CC(=O)N1CCC(C2CCN(S(=O)(=O)c3cccc(Cl)c3)C2)CC1` (configuration not stated)?
Pf Dd2 growth: -18%

What do the screens show for `CCc1ccc(C(=O)N2CCC(Cc3nc(C(C)C)no3)CC2)cc1`?
Pf Dd2 growth: -24%

Results for COc1ccc(C(=O)/C=C/c2cn(CC(O)CN(CC(C)C)CC(C)C)c3ccccc23)cc1 (configuration not stated) ?
Pf Dd2 growth: 3.2µM*

Results for CCN1c2cc(C(=O)Nc3ccc(C)cc3C)ccc2C(=O)N2CCCCCC21 (configuration not stated) ?
Pf Dd2 growth: inactive

What do the screens show for `O=C1COc2ccc(-c3ccncc3)nc2CN1Cc1ccc(F)cc1`?
Pf Dd2 growth: inactive

What do the screens show for `CCCN1CCN(C(=O)Cn2ncc3c4ccccc4n(Cc4cccc(Cl)c4)c3c2=O)CC1`?
Pf Dd2 growth: 11µM*

What do the screens show for `CCOC(=O)c1ccc(N2C(=O)c3[nH]nc(-c4ccccc4)c3C2c2cccs2)cc1` (configuration not stated)?
Pf Dd2 growth: 7.1µM*

What do the screens show for `CCn1c(C2CCCN(C(=O)c3nnn(Cc4ccccc4)c3C)C2)n[nH]c1=O` (configuration not stated)?
Pf Dd2 growth: 13%

Results for O=C1C(c2ccc(C(F)(F)F)cc2)=C(Nc2ccc(Cl)cc2)c2ccccc21 ?
Pf Dd2 growth: 0.89µM*

How did CN1CC(=O)N(c2ccccc2F)Cc2c(NCc3ccc4c(c3)OCO4)ncnc21 do in these assays?
Pf Dd2 growth: -2%

What do the screens show for `C=CCN1CC2(CCC1=O)CCN(C(=O)C(C)n1cc(C)cn1)CC2` (configuration not stated)?
Pf Dd2 growth: -2%

How did CCc1nc2c(c(-c3ccc(OC)cc3)n1)CN(C(=O)c1ccc(OC)cc1)CC2 do in these assays?
Pf Dd2 growth: -15%

What do the screens show for `Cc1[nH]cnc1CN1CCNc2cc(-c3ccccc3)ncc2C1`?
Pf Dd2 growth: inactive

How did COCCN[C@H]1[C@@H]2OC[C@@H](O2)[C@@H](NCc2ccccn2)[C@@H]1O do in these assays?
Pf Dd2 growth: -6%[44.1 µM]

What do the screens show for `O=C(CC1CCN(C(=O)c2ccc(F)cc2)C1)NC1CC1` (configuration not stated)?
Pf Dd2 growth: 42%

What do the screens show for `CN1C[C@H](NCc2cccc(Cl)c2)CCC[C@@H](C(=O)N(C)Cc2cccnc2)CC1=O`?
Pf Dd2 growth: 12%

How did O=C(c1c[nH]c2ccccc12)N1CCC2(CC1)CN(c1ccncn1)CC2CO (configuration not stated) do in these assays?
Pf Dd2 growth: 5.6µM*

What do the screens show for `Cc1ccc(CN2CCCCCCN(C)C(=O)[C@@H]3CCC[C@@H]32)s1`?
Pf Dd2 growth: 6.3µM*

Results for CCn1ccnc1CNc1ccc(-c2nc(-c3ccccc3C)no2)cn1 ?
Pf Dd2 growth: -23%

How did Cc1ccccc1-n1cc(CN(C)C(=O)CN2C(=O)OC(C)(C)C2=O)cn1 do in these assays?
Pf Dd2 growth: -9%

Results for CC(=O)N(Cc1cccnc1)c1nc2ccc(F)cc2s1 ?
Pf Dd2 growth: 7%

How did Cn1nc(OC(C)(C)C(=O)NCCc2ccccc2)c2cc(CN3CCCC3)ccc21 do in these assays?
Pf Dd2 growth: -3%[44.1 µM]

Results for CCOCCCNC(=O)CN1CC2CC(C1)[C@H]1CCCC(=O)N1C2 (some centres not stated) ?
Pf Dd2 growth: -5%

What do the screens show for `CC(C)n1cc(CN2CC[C@@H](c3ccc4ccccc4c3)[C@H](O)C2)cn1`?
Pf Dd2 growth: 10µM*

What do the screens show for `CCN(CC)c1cc2c(cc1F)c(=O)c(S(=O)(=O)c1ccccc1)cn2C`?
Pf Dd2 growth: -23%

How did COc1ccc(-c2noc([C@@H]3C[C@H](NCc4ccccn4)CN3C)n2)cc1 do in these assays?
Pf Dd2 growth: 10µM*

Results for CCCN1CCN(C(=O)Cn2nc(C)c3sc(-c4ccccc4)nc3c2=O)CC1 ?
Pf Dd2 growth: -8%

How did CCOc1ccc(-c2ccc(NS(=O)(=O)c3cc(C)ccc3OC)cc2)nn1 do in these assays?
Pf Dd2 growth: 10µM*

How did COCc1nc(C2CCCN(C(=O)c3ccco3)C2)no1 (configuration not stated) do in these assays?
Pf Dd2 growth: 43%

What do the screens show for `COc1ccc(C(=O)N2CCC(n3cc(-c4nc(C)no4)nn3)C2)cc1OC` (configuration not stated)?
Pf Dd2 growth: -14%

How did Cc1ccc(OCCC2CCN(C(=O)Cc3cccnc3)C2)cc1 (configuration not stated) do in these assays?
Pf Dd2 growth: inactive

How did COc1ccc(NC(=O)c2ccc3c(=O)n4nc(Nc5ccccc5C)sc4nc3c2)cc1Cl do in these assays?
Pf Dd2 growth: -4%

How did COc1cccc(-c2noc(-c3ccc(NCCCSC)nc3)n2)c1OC do in these assays?
Pf Dd2 growth: inactive

How did COc1cccc(CCC(=O)N2CCC(N3CC4CC(C3)[C@H]3CCCC(=O)N3C4)CC2)c1 (some centres not stated) do in these assays?
Pf Dd2 growth: -11%

How did Cc1cnc(C)c(-c2cc(O)c3c(c2)CN(C(=O)C2CCNC2)CCO3)n1 (configuration not stated) do in these assays?
Pf Dd2 growth: 3%

Results for CCc1ccc(N2CC(c3noc(-c4cc(F)ccc4F)n3)CC2=O)cc1 (configuration not stated) ?
Pf Dd2 growth: 72%

How did CCCNC(=O)N(C1CCOCC1)C1CCN(C(=O)c2ccc(CC)cc2)CC1 do in these assays?
Pf Dd2 growth: -17%
